Laboratory results published in the supplement of paper PMC8728848.
The entries come from a sample that favours the strongest signals as a whole.

Legend:
Assay in all cases: glycan array binding signal (z-score within array); higher = stronger binding
Conditions in all cases: glycan notation: IUPAC condensed, linker removed
[1] = biological target: GlcNAc(b1-3)Gal(b1-4)GlcNAc(b1-3)Gal(b1-4)GlcNAc(b1-3)Gal(b1-4)GlcNAc(b1-2)[GlcNAc(b1-3)Gal(b1-4)GlcNAc(b1-3)Gal(b1-4)GlcNAc(b1-3)Gal(b1-4)GlcNAc(b1-6)]Man(a1-6)[GlcNAc(b1-3)Gal(b1-4)GlcNAc(b1-3)Gal(b1-4)GlcNAc(b1-3)Gal(b1-4)GlcNAc(b1-2)Man(a1-3)]Man(b1-4)GlcNAc(b1-4)[Fuc(a1-6)]GlcNAc
In short: (§1)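 The Consortium for Functional Glycomics database supplied 3228 glycan arrays, of which those lacking an available protein sequence were dropped. The binding signal, a within-array Z-score, was averaged across arrays of the same protein sequence and across linkers. Negative scores can be read as non-binding.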

[2] = biological target: GlcNAc(b1-3)Gal(b1-4)GlcNAc(b1-6)[GlcNAc(b1-3)]Gal(b1-4)GlcNAc
In short: as §1

Kdn(a2-3)Gal(b1-4)GlcNAc = biological target: Kdn(a2-3)Gal(b1-4)GlcNAc
In short: as §1

[3] = biological target: Neu5Ac(a2-3)Gal(b1-3)GlcNAc(b1-3)GalNAc
In short: as §1

[4] = biological target: Neu5Ac(a2-3)Gal(b1-3)[Neu5Ac(a2-6)]GlcNAc(b1-3)[Fuc(a1-3)[Gal(b1-4)]GlcNAc(b1-6)]Gal(b1-4)Glc
In short: as §1

[5] = biological target: Neu5Ac(a2-3)Gal(b1-4)GlcNAc(b1-2)[Neu5Ac(a2-3)Gal(b1-4)GlcNAc(b1-6)]Man(a1-6)[Neu5Ac(a2-3)Gal(b1-4)GlcNAc(b1-2)Man(a1-3)]Man(b1-4)GlcNAc(b1-4)GlcNAc
In short: as §1

[6] = biological target: Neu5Ac(a2-3)Gal(b1-4)GlcNAc(b1-3)Gal(b1-4)GlcNAc(b1-3)[Neu5Ac(a2-3)Gal(b1-4)GlcNAc(b1-3)Gal(b1-4)GlcNAc(b1-6)]GalNAc
In short: as §1

[7] = biological target: Neu5Ac(a2-3)[GalNAc(b1-4)]Gal(b1-4)Glc
In short: as §1

[8] = biological target: Neu5Ac(a2-6)Gal(b1-4)GlcNAc(b1-2)Man(a1-3)[Man(a1-6)]Man(b1-4)GlcNAc(b1-4)GlcNAc
In short: as §1

Neu5Ac(a2-6)GalNAc = biological target: Neu5Ac(a2-6)GalNAc
In short: as §1

[9] = biological target: Neu5Ac(a2-8)Neu5Ac(a2-3)Gal(b1-3)GalNAc(b1-4)[Neu5Ac(a2-3)]Gal(b1-4)Glc
In short: as §1

[10] = biological target: Neu5Ac(a2-8)Neu5Ac(a2-3)Gal(b1-4)GlcNAc
In short: as §1

[11] = biological target: Neu5Ac(a2-8)Neu5Gc(a2-3)Gal(b1-4)GlcNAc
In short: as §1

B1: PX9961X-pdi-531-24-531 (Parabacteroides distasonis) (protein)
chain: DLTEEIHSSVIAENYYNNAGEVMAAMMRPWGHFCGTMQVAQSPWSCNELSSDCAAWPQKGRHGYDNGDWIRLHRHQWIPTDGQVVDAWKKLFEGIGYANNFLTDTENIDFEALQVPMSKAQAQAEMRVYRAYCYWYVMDMFGTAPICEKIGEINPSSKSRAELFAWIEKELNESIPSLSESKTETYGRVSKWGAYALLARLYLNAEIYTGQARWDDCIAACDELAKGGFALDKKWNDTFRADNDKRSTEIIWSIVYDEVYAKGMGWYQRWLHYAHQTGWDLQSGPWNGLVTQPTFYDSFADNDLRKIEGFLIGKQYPRKVDENGNYYYDTTAEPLKGSEEYNGQDLVFVNYIKSMTEGEENSGARSIKYEIQPGTTGDMNNDWVMFRYSEVIYNKAEALMRKNGGKATQEVVDMINSVRQRSFKAEDWEKAKYTTATLTMDEFLAEKGREFAFEGIRRTDLVRFNKFVTTSWWDKTASNEPKRNIFPIPQRQLDANANLSPNEANSLF
glycan array binding signal (z-score) [1]: 0.524
glycan array binding signal (z-score) [2]: -0.581
glycan array binding signal (z-score) (Kdn(a2-3)Gal(b1-4)GlcNAc): -0.114
glycan array binding signal (z-score) [3]: -0.825
glycan array binding signal (z-score) [4]: 0.188
glycan array binding signal (z-score) [5]: 0.2
glycan array binding signal (z-score) [6]: -0.773
glycan array binding signal (z-score) [7]: -0.049
glycan array binding signal (z-score) [8]: -0.755
glycan array binding signal (z-score) (Neu5Ac(a2-6)GalNAc): -0.425
glycan array binding signal (z-score) [9]: 0.572
glycan array binding signal (z-score) [10]: -0.116
glycan array binding signal (z-score) [11]: 14.4
